Results as given in ChEMBL document CHEMBL2218924, “A broad activity screen in support of a chemogenomic map for kinase signalling research and drug discovery” (Biochem J, 2013).

Assays:
[1] = molecular target: Serine/threonine-protein kinase SIK1 (Homo sapiens) (UniProt P57059); conditions: at 10 µM
[2] = molecular target: Serine/threonine-protein kinase 33 (Homo sapiens) (UniProt Q9BYT3); conditions: at 1 µM
[3] = molecular target: Serine/threonine-protein kinase 33 (Homo sapiens) (UniProt Q9BYT3); conditions: at 10 µM
[4] = molecular target: Tyrosine-protein kinase SYK (Homo sapiens) (UniProt P43405); conditions: at 1 µM
[5] = molecular target: Tyrosine-protein kinase SYK (Homo sapiens) (UniProt P43405); conditions: at 10 µM
[6] = molecular target: T1, Mitogen-activated protein kinase kinase kinase 7 (Homo sapiens) (UniProt O43318); conditions: at 10 µM
T1 sequence (whole entry): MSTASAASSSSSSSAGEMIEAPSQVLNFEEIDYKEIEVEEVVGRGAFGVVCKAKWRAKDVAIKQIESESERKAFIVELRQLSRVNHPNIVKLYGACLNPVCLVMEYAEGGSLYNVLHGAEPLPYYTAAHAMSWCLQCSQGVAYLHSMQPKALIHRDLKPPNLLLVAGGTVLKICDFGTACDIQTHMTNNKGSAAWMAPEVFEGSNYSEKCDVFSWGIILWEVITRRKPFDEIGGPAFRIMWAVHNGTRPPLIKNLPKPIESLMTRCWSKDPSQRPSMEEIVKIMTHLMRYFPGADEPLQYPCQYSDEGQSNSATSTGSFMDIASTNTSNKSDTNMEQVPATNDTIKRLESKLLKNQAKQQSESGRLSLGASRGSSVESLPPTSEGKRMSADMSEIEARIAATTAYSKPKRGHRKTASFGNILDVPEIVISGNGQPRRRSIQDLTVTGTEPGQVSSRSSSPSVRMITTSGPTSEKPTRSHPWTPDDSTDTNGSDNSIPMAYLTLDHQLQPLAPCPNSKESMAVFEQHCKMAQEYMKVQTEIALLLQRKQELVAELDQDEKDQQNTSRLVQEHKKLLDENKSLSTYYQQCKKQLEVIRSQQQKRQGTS

[7] = molecular target: T2, Serine/threonine-protein kinase TAO1 (Homo sapiens) (UniProt Q7L7X3); conditions: at 10 µM
T2 sequence (whole entry): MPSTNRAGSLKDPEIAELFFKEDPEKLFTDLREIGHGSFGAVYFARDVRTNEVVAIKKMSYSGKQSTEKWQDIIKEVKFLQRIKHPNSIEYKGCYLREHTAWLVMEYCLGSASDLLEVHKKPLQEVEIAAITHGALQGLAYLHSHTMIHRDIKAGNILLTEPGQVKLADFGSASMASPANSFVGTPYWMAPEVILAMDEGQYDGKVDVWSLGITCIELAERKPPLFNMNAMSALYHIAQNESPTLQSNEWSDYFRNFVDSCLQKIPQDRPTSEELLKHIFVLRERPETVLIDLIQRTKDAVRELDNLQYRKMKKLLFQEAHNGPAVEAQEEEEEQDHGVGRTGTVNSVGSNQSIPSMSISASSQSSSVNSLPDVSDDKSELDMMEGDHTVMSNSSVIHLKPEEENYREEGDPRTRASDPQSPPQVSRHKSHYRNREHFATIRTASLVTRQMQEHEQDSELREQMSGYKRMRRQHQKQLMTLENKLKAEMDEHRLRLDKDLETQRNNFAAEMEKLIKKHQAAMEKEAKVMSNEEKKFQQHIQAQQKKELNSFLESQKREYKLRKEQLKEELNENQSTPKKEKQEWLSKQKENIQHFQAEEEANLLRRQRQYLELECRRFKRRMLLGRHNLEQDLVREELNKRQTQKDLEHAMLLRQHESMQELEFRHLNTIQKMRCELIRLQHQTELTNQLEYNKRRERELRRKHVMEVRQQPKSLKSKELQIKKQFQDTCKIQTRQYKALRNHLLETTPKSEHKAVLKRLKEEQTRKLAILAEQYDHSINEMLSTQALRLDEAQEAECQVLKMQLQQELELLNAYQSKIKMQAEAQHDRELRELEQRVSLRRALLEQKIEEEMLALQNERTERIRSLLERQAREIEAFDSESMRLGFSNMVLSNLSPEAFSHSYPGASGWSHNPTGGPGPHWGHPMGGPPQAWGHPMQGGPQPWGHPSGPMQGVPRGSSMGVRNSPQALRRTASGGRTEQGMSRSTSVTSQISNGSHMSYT

[8] = molecular target: T3, Serine/threonine-protein kinase TAO3 (Homo sapiens) (UniProt Q9H2K8); conditions: at 1 µM
T3 sequence (whole entry): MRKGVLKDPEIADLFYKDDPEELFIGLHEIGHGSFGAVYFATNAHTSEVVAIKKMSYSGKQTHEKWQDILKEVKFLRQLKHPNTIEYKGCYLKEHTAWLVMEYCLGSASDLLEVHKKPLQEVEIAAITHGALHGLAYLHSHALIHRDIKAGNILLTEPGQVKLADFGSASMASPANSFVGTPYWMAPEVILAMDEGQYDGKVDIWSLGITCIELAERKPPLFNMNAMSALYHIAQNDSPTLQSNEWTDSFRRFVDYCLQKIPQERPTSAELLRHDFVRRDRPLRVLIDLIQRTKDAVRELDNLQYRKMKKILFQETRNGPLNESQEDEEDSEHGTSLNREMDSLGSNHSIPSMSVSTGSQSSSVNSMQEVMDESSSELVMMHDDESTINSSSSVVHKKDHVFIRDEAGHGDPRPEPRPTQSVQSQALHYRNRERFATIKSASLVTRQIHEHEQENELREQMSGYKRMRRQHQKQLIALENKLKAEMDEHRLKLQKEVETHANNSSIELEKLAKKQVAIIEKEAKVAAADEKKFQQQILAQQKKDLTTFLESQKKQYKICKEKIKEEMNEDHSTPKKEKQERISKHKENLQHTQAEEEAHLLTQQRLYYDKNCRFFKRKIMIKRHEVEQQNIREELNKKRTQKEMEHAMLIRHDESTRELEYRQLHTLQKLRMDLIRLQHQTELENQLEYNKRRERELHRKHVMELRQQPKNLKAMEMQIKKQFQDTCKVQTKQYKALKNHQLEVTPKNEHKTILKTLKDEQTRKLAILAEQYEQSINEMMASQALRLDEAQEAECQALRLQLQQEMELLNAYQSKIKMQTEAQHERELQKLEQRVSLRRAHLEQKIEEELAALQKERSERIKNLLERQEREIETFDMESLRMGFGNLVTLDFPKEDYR

[9] = molecular target: T3, Serine/threonine-protein kinase TAO3 (Homo sapiens); conditions: at 10 µM
[10] = molecular target: T4, Serine/threonine-protein kinase TBK1 (Homo sapiens) (UniProt Q9UHD2); conditions: at 1 µM
T4 sequence (whole entry): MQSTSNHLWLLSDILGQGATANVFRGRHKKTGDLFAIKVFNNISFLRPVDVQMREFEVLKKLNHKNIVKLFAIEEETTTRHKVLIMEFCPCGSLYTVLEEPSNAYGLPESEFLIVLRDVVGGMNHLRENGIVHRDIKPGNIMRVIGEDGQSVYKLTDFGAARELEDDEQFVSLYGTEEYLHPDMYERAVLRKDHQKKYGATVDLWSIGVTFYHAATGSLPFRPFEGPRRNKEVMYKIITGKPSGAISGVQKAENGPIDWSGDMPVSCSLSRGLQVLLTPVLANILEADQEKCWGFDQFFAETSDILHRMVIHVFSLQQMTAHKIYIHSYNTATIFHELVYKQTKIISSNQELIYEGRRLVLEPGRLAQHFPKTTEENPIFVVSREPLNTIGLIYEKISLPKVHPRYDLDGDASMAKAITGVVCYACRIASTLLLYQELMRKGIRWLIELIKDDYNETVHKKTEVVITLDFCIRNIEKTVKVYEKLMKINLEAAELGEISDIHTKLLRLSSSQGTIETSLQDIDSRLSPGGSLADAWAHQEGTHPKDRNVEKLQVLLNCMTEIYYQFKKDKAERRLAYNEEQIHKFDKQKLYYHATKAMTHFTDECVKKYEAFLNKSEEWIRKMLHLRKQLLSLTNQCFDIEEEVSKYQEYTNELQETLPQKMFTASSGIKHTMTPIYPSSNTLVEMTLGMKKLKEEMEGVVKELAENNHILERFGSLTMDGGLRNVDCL

[11] = molecular target: T2, Serine/threonine-protein kinase TAO1 (Homo sapiens); conditions: at 1 µM
[12] = molecular target: T5, Serine/threonine-protein kinase TAO2 (Homo sapiens) (UniProt Q9UL54); conditions: at 1 µM
T5 sequence (whole entry): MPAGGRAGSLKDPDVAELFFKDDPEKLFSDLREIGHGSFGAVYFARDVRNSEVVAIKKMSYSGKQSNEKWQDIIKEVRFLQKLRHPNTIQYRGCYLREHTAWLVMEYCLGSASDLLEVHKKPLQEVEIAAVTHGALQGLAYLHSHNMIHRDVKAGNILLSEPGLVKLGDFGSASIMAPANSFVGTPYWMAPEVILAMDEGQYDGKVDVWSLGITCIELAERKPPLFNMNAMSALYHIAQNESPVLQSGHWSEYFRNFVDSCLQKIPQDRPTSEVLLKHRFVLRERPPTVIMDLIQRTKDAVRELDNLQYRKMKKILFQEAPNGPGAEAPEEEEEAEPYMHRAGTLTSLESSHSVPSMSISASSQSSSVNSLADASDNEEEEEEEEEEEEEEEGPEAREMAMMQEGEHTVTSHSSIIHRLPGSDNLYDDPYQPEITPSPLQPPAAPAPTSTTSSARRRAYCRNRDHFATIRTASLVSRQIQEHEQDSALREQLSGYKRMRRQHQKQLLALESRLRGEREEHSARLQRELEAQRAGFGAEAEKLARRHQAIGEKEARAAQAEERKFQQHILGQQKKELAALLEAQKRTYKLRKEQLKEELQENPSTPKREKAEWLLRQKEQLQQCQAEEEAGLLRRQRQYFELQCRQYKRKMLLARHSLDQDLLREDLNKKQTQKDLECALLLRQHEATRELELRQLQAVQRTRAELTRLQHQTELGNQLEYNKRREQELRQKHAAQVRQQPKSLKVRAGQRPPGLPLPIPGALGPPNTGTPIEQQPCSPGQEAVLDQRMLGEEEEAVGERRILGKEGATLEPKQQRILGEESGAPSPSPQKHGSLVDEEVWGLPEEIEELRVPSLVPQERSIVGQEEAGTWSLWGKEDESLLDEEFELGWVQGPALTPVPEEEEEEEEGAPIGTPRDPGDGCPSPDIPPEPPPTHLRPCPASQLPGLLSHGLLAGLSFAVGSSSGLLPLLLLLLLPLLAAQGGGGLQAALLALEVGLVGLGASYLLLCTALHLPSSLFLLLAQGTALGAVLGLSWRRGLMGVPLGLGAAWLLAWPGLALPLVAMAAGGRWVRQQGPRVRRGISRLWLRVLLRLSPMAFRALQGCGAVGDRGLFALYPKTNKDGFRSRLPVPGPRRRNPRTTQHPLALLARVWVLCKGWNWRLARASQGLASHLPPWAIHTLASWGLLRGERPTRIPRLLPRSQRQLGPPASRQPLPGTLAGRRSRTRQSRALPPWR

[13] = molecular target: T5, Serine/threonine-protein kinase TAO2 (Homo sapiens); conditions: at 10 µM

Chain of Serine/threonine-protein kinase 33 (Homo sapiens) (Q9BYT3 whole entry, looked up): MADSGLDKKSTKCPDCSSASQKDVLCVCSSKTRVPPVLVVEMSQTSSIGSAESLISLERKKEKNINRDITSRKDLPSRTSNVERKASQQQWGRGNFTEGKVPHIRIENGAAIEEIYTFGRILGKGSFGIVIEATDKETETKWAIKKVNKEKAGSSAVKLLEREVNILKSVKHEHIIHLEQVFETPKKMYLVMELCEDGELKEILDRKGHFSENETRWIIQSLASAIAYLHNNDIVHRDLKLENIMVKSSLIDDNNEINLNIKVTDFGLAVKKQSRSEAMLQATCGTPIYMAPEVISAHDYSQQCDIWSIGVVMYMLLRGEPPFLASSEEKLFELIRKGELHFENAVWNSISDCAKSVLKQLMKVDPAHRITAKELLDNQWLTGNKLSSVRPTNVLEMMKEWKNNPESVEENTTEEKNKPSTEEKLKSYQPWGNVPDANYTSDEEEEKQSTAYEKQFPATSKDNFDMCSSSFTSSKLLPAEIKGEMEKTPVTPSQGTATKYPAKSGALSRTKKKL
Chain of Serine/threonine-protein kinase SIK1 (Homo sapiens) (P57059 whole entry): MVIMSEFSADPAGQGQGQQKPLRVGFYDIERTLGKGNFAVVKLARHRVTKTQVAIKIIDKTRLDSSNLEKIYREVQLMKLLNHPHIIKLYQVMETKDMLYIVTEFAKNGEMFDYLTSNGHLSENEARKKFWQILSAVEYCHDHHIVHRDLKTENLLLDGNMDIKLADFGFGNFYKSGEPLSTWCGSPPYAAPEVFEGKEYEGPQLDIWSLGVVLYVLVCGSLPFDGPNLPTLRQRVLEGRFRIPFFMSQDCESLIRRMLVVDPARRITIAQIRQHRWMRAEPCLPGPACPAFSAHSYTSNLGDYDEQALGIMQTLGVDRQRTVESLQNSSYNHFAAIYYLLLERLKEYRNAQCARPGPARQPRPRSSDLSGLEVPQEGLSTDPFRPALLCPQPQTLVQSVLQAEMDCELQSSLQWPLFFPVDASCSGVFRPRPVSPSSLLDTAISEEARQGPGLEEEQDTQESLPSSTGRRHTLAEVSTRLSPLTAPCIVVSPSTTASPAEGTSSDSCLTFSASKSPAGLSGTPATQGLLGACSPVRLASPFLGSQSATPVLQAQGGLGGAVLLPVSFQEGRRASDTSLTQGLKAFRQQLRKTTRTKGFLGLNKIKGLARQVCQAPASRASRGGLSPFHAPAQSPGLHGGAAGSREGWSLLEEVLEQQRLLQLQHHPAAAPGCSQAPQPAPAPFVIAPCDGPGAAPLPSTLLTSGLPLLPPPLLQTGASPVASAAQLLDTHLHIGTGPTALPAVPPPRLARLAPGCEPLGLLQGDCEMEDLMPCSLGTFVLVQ

Compound | residual activity [1] [%] | residual activity [2] [%] | residual activity [3] [%] | residual activity [4] [%] | residual activity [5] [%] | residual activity [6] [%] | residual activity [7] [%] | residual activity [8] [%] | residual activity [9] [%] | residual activity [10] [%] | residual activity [11] [%] | residual activity [12] [%] | residual activity [13] [%]
O=C1NC(=O)C(c2cn(CCCn3ccnc3)c3ccccc23)=C1Nc1ccccc1 | 36 | 75 | 32 | 105 | 67 | 66 | 37 | 63 | 19 | 22 |  |  | 
Cn1c2ccccc2c2c3c(c4c5ccccc5n(CCC#N)c4c21)CNC3=O | 24 | 6 | 14 | 3 | 5 |  | 10 | 19 | 16 | 11 | 7 | 10 | 9
